# Source: PubChem BioAssay
# A selection: hits, their analogues and other compounds. The true share with any hit is near 1.1%.
# gsp ag: qHTS for Agonist of gsp, the Etiologic Mutation Responsible for Fibrous Dysplasia/McCune-Albright Syndrome: qHTS. hit rate 0.13% among 340,000. gsp mutant cells, cAMP HTRF, 30 min. Potency, µM (titrated, usually from 76.9 µM), without a hit: top-dose activation (cAMP increase), hits mostly activators; active = well fitted activation curve with a large enough effect; inconclusive = small, poorly fitted or top-dose-only effect, or another doubt; inactive = no such curve, though single readings can be large or run the other way; cell line not stated here;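 note: phosphodiesterase inhibitor Ro 20-1724 added with compounds to block cAMP breakdown; potency is the fitted concentration of half-maximal effect; nearly all actives have a fitted effect of over 60% in size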
#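 Cells stably selected in G418 were plated at 2000/well, grown 16-24 hr, then given compounds in DMSO with the PDE inhibitor […] (300 uM solution added) for 30 min at 37C; cAMP was read by HTRF.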
# S-ASM inh: Inhibitors of Secretory Acid Sphingomyelinase (S-ASM): qHTS | Sphingomyelin phosphodiesterase (Homo sapiens), P17405 | placental ASM, HMU-PC fluorogenic substrate, 60 min | Potency, µM (top dose mostly 57.5 µM), without a hit: at the top dose activity change, negative = inhibition, actives largely listed as inhibitors | hit rate 0.006% among 340,000 | AID 504937, 2011; note: potency is the fitted concentration of half-maximal effect
# Target sequence (P17405 47-631 limits assumed): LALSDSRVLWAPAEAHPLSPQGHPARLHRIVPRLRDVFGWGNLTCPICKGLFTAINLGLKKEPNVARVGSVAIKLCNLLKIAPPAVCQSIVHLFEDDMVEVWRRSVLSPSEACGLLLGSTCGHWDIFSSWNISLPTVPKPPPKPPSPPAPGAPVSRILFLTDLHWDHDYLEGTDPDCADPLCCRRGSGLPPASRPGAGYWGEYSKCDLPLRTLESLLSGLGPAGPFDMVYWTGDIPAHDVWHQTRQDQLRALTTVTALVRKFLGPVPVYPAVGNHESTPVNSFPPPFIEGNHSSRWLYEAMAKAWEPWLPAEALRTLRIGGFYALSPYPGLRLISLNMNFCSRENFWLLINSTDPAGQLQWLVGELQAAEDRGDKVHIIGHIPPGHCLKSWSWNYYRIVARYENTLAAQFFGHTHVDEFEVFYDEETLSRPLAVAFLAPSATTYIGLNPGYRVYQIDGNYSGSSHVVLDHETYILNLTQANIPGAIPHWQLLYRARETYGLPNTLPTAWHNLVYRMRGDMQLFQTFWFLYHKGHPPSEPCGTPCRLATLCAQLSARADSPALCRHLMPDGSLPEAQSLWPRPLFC
#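 Steps: dispense placental human ASM, pin compound, wait 10 min at room temperature, add HMU-PC0 substrate at 9 uM final, incubate 60 min at 37 °C, add stop solution raising pH to 10, read fluorescence.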
# gsp antagonist: qHTS for Antagonists of gsp, the Etiologic Mutation Responsible for Fibrous Dysplasia/McCune-Albright Syndrome: qHTS. gsp-mutant cells, cAMP HTRF, 30 min. hit rate 0.4% among 340,000. AID 624288, 2012. Potency, µM (titrated, usually from 76.9 µM), for the others: top-dose activity change, negative = inhibition, most hits filed as inhibitors; calls by dose curve; cell line not stated here;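 note: intracellular cAMP measured with PDE inhibitor Ro 20-1724 present during compound exposure; potency is the fitted concentration of half-maximal effect; % is set by controls: 0 for no effect and ±100 for the full control effect; nearly all actives have a fitted effect of over 65% in size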
#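 G418-selected cells were plated in DMEM/10% FBS for 16-24 h at 37C, then treated with compounds plus the PDE inhibitor […] (300 uM solution added) for 30 min at 37C. Intracellular cAMP was measured by HTRF after 30 min lysis at room temperature.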
# RXFP1 ag: qHTS Assay for Agonists of the Relaxin Receptor RXFP1; Potency, µM (highest dose often 57.5 µM), for the others: at the highest dose activation, hits mostly activators; HEK293T-RXFP1 cAMP TR-FRET, 30 min; response scale: percent of porcine relaxin response, buffer zero; hit rate 0.3% among 370,000; Relaxin receptor 1 (Homo sapiens), Q9HBX9; AID 2676, 2010; note: potency is the fitted concentration of half-maximal effect; % is set by controls: 0 for no effect and ±100 for the full control effect; nearly all actives have a fitted effect of over 60% in size
#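 HEK293 cells stably expressing RXFP1, treated 30 min at 37C with compounds plus PDE4 inhibitor Ro 20174; cAMP measured by HTRF TR-FRET. Normalized to buffer and 29 nM porcine relaxin; EC50 by Hill fit.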
# Integrin act MD: qHTS for Activators of Integrin-Mediated Alleviation for Muscular Dystrophy | alpha7betagal myoblasts, beta-gal FDG fluorescence, 48 h | Potency, µM (highest dose often 38.3 µM), without a hit: at the highest dose activation, usual class: activators | hit rate 0.064% among 350,000;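 note: potency is the fitted concentration of half-maximal effect; 100% = response of the positive control SU9516; nearly all actives have a fitted effect of over 60% in size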
#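 alpha7betagal+/- myoblasts (passage 13, 250/well) treated 48 h at 37C with compounds at 1:260 dilution of DMSO stock. Lysed, then beta-galactosidase activity read as FDG fluorescence (ex 480/em 540) after 30 min, with pre-read for autofluorescence.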
# RXFP1 antagonist: qHTS Assay for Antagonists of the Relaxin Receptor RXFP1. HEK293-RXFP1, relaxin-stimulated cAMP HTRF, 30 min; stronger effect = lower value. activity change, negative = inhibition, % at 57.5 µM. hit rate 0.59% among 350,000. AID 1259400, 2018;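 active = activity change of -60% or lower, but not beyond a set lower limit; inconclusive = change between -60% and -40%, or beyond the set limit; inactive = change above -40%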; note: % is set by controls: 0 for no effect and ±100 for the full control effect
# Active calls of the source: *; ? = inconclusive; · = not tested or not shown; [ ] = dose if it differs, or a comment. Unless noted, calls come from the whole dose curve; as a rule, active = well fitted curve in the direction sought with a large enough effect; inconclusive = small, poorly fitted or top-dose-only effect, or another doubt; inactive = no such curve, though single readings can be large; an effect the other way counts as inactive or inconclusive.
SMILES,gsp ag,S-ASM inh,gsp antagonist,RXFP1 ag,Integrin act MD,RXFP1 antagonist
O=C(Nc1ccc(Cl)cc1)c1cc2c(cc1O)[nH]c1ccccc12,-6%[15.4 µM],424%,35µM*,5%,-19%,-64*
COc1ccc(N=C2S/C(=C\c3ccc(OC(C)C(=O)O)c(OC)c3)C(=O)N2CCc2c[nH]c3ccccc23)cc1 (centres undefined),-25%,-26%,35µM*,1%,-48%,5
O=C(c1ccc(N2CCN(C(=O)c3ccccc3Br)CC2)cc1)c1cccc(F)c1,?,-3%,?,0%,-39%,-11
COc1cc(OC)c(NC(=O)c2cc3c(s2)-c2ccc(Cl)cc2SC3)cc1Cl,·,·,·,0%,·,-13
O=C(NCCc1csc(-c2ccc(F)cc2)n1)c1cccs1,·,·,·,1%,·,-61*
N#CC1=C(N)Oc2cc(O)c(C=Nc3ccccc3)cc2C1c1ccccc1 (centres undefined),-3%,17%,-34%,3%,-1%,3
O=[N+]([O-])c1ccc(-c2cnc(SC(c3ccccc3)c3ccccc3)[nH]2)cc1,-6%[15.4 µM],-13%,35µM*,0%,-35%,?
Cn1c(=O)c2c(nc(Cc3ccc(N)cc3)n2C)n(C)c1=O,?,1%,7%,16µM*,?,-2
COc1ccccc1C1CCCN1Cc1nc(-c2cc3c(cc2Cl)OCO3)oc1C (centres undefined),3%,2%,6%,0%,-32%,-4
COc1ccc(-c2cc(-c3ccc(C)cc3)n[nH]2)c(O)c1,?,7%,?,0%,2%,10
Cc1ccn2c(-c3csc(NCc4ccccc4)n3)c(C)nc2c1,-40%,4%,40µM*,1%,-56%,-25
Cc1ccc(NC(=O)CSc2ncnc3ccccc23)cc1S(=O)(=O)N1CCCCCC1,21%[15.4 µM],-2%,-24%,4%,-25%,5
CCCCCCCCCCCCCCC[C@H](O)[C@@H](N)CO,·,·,·,·,·,6
CCCCN1C(=O)c2ccc(C(=O)Nc3ccc(C)c(S(=O)(=O)N(C)C)c3)cc2C1=O,-11%,?,28µM*,1%,-12%,-13
CCc1ccccc1NS(=O)(=O)c1ccc(OC)c2ncccc12,0%,4%,28µM*,1%,2%,?
COc1ccc2nc(NC(=O)c3nc(S(=O)(=O)Cc4ccccc4F)ncc3Cl)sc2c1,·,·,·,-1%,·,-83*
COc1ccc2c(Sc3ccc(C)cc3)c(C(=O)NCC(C)c3ccccc3)[nH]c2c1 (centres undefined),·,·,·,-2%,·,-23
O=C(Nc1nc(-c2cccs2)c(C(=O)C(F)(F)F)s1)c1ccco1,?,-10%,-2%,25µM*,-19%,1
COc1ccccc1NC(=O)COC(=O)CC(C)(C)CC1=NS(=O)(=O)c2ccccc2N1,8%,-2%,-24%,-1%,13%,-83*
O=S(=O)(c1ccccc1)[C@@]1(c2ccc(Br)cc2)C[C@@H]2ON=C(c3ccccc3)[C@@H]2C1,·,-2%,11µM*,0%,-19%,·
COc1ccccc1NS(=O)(=O)c1cc(NC(=O)c2ccc(Cl)nc2)ccc1Cl,1%[15.4 µM],·,32µM*,0%,0%,-19
O=C(Nc1ccccc1Cl)c1ccc2c(=O)n3c(nc2c1)CCC3,-11%,4%,-15%,2%,7%,-8
COc1ccc(/C=C2\SC(=S)N(CCCC(=O)Nc3ccccc3C(=O)O)C2=O)cc1OC,?,-6%,35µM*,1%,-7%,-18
COc1ccc(C(=O)NCC(=O)N=Nc2c(O)n(Cc3ccccc3)c3ccccc23)cc1OC,10%[15.4 µM],-15%,11µM*,-1%,3%,?
COc1ccc2oc(=Nc3ccccc3)c(-c3nc4ccccc4[nH]3)cc2c1,-9%,33%,3%,-2%,22%,2
SMILES,gsp ag,S-ASM inh,gsp antagonist,RXFP1 ag,Integrin act MD,RXFP1 antagonist
CC1(C)Cc2c(sc3nc(-c4cccs4)n(N)c(=O)c23)CO1,7%,29%,32µM*,1%,-40%,-36
CN(C)c1ccc(Cc2cc3c(O)ccc(O)c3cc(Cc3ccc(N(C)C)cc3)c2=O)cc1,-49%,-23%,-15%,·,-53%,-107*
O=C(CS(=O)(=O)c1ccccc1)c1cc2cc(F)ccc2oc1=O,-17%,5%,2%,-1%,-7%,-72*
COc1ccc(N2CC(NC(=O)/C=C\c3ccc4c(c3)OCO4)CC2=O)cc1 (centres undefined),·,·,·,2%,·,-25
c1ccc(CN2CCN(c3ncnc4c3[nH]c3ccccc34)CC2)cc1,-31%,3%,32µM*,7%,-39%,·
O=C(c1ccc(-c2ccc([N+](=O)[O-])cc2)o1)N1CCCCCCC1,-1%,-10%,-5%,1%,-70%,-71*
COc1ccc(OCC(=O)NNC(=O)C2CCN(c3ncnc4sc(C)c(C)c34)CC2)cc1,-25%,-3%,?,0%,-4%,-11
O=C(O)c1cc(-c2ccccc2)nc(-c2ccccc2)c1,-36%,19%,32µM*,3%,-4%,0
CC(NC(=O)Nc1nnc(C(F)(F)F)s1)(C(F)(F)F)C(F)(F)F,?,-2%,6.3µM*,2%,-63%,-8
O=C(CN1CCN(C(=O)C2COc3ccccc3O2)CC1)Nc1ccccc1 (centres undefined),-57%,2%,-7%,0%,-47%,0
COc1ccc(-c2cn3nc(N4CCC(C(=O)NCc5ccccc5F)CC4)sc3n2)cc1,·,·,·,-2%,·,-1
CCN(CC)C(=O)C1CN2CCc3cc(OC)c(OC)cc3C2CC1OC(C)=O (centres undefined),·,·,·,·,·,-4
O=C(Cn1c(=O)oc2cc(S(=O)(=O)N3CCCCCC3)ccc21)Nc1cccc(C(F)(F)F)c1,·,·,·,0%,·,2
O=C(NCc1ccccc1Cl)c1ccc2c(c1)ncn2-c1cccc(F)c1,·,·,·,-2%,·,0
COc1cccc(C2=NS(=O)(=O)N(C)C(C(=O)Nc3cccc(O)c3)=C2)c1,·,·,·,0%,·,-26
Cc1csc(=O)n1CCC(=O)OCC(=O)c1c(N)n(C)c(=O)n(C)c1=O,25µM*,4%,2%,25%,1%,13
CCS(=O)(=O)Nc1ccc(C2=NN(C(=O)c3ccco3)C(c3ccco3)C2)cc1 (centres undefined),-54%,-1%,?,0%,-20%,-24
COc1ccc(/C=C2\SC(=O)N(CCC(=O)Nc3ccccc3)C2=O)cc1OC,?,9%,?,-12%,-13%,4
Cc1ccc2c(c1)[nH]c1c(N3CCN(Cc4ccccc4)CC3)ncnc12,0%,-3%,?,1%,-47%,-32
